High-throughput results from PubChem BioAssay.
CaV13 ICDI inh = Primary screen for inhibitors of IQ motif and Ca2+-dependent inactivation inhibitor domain binding in CACNA1D, Förster resonance energy transfer in living cells, …; HEK cells, CFP/YFP FRET ICDI-IQ, plate reader, 10 min; percent FRET-ratio fall versus neutral wells; inhibition, % at 12.3 µM; 340,000 tested, 0.098% active; AID 743397;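 active means mean replicate inhibition of at least 30% and at least 1% of replicates passing that level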;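 further: 0% = median of the neutral control wells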
ABCB6 inh 2 = ABCB6 transporter inhibitors, primary screen, K562-ABCB6 cells, flow cytometry, MLPCN library. fluorescence ratio to DMSO, % at 10 µM. K562-ABCB6 porphyrin accumulation, 1 h; active compounds read low. 360,000 tested, 0.19% active. AID 602162, 2011. ATP-binding cassette sub-family B member 6 (Homo sapiens), Q9NP58;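 active means fluorescence ratio to DMSO below 75%, the collection mean minus 3 SD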;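 further: signal is porphyrin accumulated inside mitochondria; 100% equals median channel fluorescence of DMSO control wells; lower ratio means ABCB6 inhibition with less porphyrin fluorescence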
VLA-4 inh = inhibition in human VLA-4 binding assay, primary screen, VLA-4 allosteric modulator project, MLPCN library, flow cytometry, VLA-4 expressing cells | Integrin alpha-4 (Homo sapiens), P13612 | ligand binding flow cytometry | inhibition, % (about 7 µM as worked out from the volumes in the protocol) | 330,000 tested, 0.2% active; in the data active means inhibition above about 50%
Target sequence (P13612 whole entry, looked up): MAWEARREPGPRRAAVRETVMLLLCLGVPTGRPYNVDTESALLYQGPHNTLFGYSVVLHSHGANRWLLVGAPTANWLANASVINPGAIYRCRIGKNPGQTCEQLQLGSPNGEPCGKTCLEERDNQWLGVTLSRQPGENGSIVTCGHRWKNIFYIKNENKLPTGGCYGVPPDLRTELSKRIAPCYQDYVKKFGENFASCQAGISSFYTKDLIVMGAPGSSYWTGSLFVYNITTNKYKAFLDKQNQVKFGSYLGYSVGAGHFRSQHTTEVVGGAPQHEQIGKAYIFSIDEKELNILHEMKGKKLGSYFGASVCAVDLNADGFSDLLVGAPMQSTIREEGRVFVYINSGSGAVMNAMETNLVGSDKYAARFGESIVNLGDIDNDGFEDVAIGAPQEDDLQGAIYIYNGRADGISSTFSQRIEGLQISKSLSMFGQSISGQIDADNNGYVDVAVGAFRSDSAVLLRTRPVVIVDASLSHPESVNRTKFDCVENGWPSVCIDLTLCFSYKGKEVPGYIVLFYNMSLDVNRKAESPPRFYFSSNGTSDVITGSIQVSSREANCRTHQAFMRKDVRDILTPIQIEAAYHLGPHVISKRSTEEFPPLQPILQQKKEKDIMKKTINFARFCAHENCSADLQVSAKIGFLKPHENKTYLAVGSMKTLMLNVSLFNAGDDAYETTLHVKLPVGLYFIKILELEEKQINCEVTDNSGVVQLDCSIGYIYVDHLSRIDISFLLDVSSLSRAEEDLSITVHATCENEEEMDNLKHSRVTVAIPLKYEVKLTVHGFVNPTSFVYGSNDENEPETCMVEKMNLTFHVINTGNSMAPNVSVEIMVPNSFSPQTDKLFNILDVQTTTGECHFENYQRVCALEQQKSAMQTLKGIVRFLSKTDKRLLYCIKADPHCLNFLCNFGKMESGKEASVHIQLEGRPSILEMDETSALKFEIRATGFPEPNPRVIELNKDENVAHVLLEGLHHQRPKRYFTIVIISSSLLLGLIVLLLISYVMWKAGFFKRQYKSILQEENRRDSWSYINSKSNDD
Granule exo inh = LAMP-1 surface exposure blockers, TALL-104 cells – cell-based, flow cytometry, MLPCN library, primary screen; inhibition, % at 10 µM; 360,000 tested, 0.66% active; TALL-104 LAMP-1 surface exposure; cells stimulated with thapsigargin and PMA;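 active means inhibition above about 55%, limit read from the data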
Granule exo CP1 = inhibitors of lytic granule exocytosis, confirmation, TALL-104 cells, flow cytometry, Cherry Pick01; AID 651954, 2012; 1,500 tested, 11% active; shares compounds with Granule exo inh; LAMP-1 externalization; stimulated with PMA plus thapsigargin; inhibition, % at 10 µM; in the data active means inhibition above about 60%;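 further: 0% = stimulated vehicle wells and 100% = unstimulated wells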
* hit, by the source's call; . = no result given; ! = not active in a repeat. Sampled rows, rich in hits. Any-hit rate of the full collection: about 1.1%.

SMILES	CaV13 ICDI inh	ABCB6 inh 2	VLA-4 inh	Granule exo inh	Granule exo CP1
COCCNC(=S)N(CCc1c(C)[nH]c2ccc(F)cc12)Cc1ccco1	-5	97	5	63*	-14
Cc1ccc(-n2cc(-c3ccccc3)c3c(N4CCN(C)CC4)ncnc32)cc1	-4	96	16	69*	7
CCC1Sc2ccc(S(=O)(=O)N3CCN(c4ccccc4)CC3)cc2NC1=O (stereo not given)	-12	98	3	71*	-11
Cn1c(CN2CCN(C(=O)c3ccc(F)cc3)CC2)nc2cc([N+](=O)[O-])ccc21	-16	101	6	2	.
COC(=O)[C@]12C[C@H](CC(=O)NCc3cccc(C(F)(F)F)c3)C(=O)N(Cc3ccccc3)C1=C[C@H](C(C)C)O[C@@H]2C1CC1	-4	.	.	.	.
Cc1cc(OC(C)C(=O)N2CCN(c3ccc(F)cc3)CC2)c2c(C)c(C)c(=O)oc2c1 (stereo not given)	-2	100	-6	64*	-12
CCOc1ccc(C(=O)C(CN2CCOCC2)c2ccccc2)cc1 (stereo not given)	-5	98	2	2	.
O=C(N[C@@H](Cc1cccnc1)C(=O)N1CCC[C@H]1C(=O)NC1CCCC1)c1ccc(Cl)c(Cl)c1	-3	.	.	.	.
CCOC(=O)c1c(CSc2ccc(C)cc2)n(C)c2cc(Br)c(O)c(CN(C)C)c12	-6	99	-21	34	.
c1ccc(-c2ccccc2-c2nc(-c3cccnc3)no2)cc1	.	110	4	93*	18
CCCCCCCCN1C(=O)[C@@H](CC(=O)NCCCOCCCC)C[C@@]2(C(=O)OC)C1=C[C@H](C1CCCC1)O[C@@H]2C	-4	.	.	.	.
CCOC(=O)C1(CCOc2ccccc2)CCN(Cc2ccc3c(c2)OCCO3)CC1	11	94	10	83*	-3
O=C(Nc1ccccc1)N(CCCN1CCOCC1)Cc1ccccc1F	-5	78	-20	-8	.
Cc1ccc(Cc2c(-c3ccco3)nc3c4ccccc4ccn23)cc1	-3	105	.	58*	0
CNC[C@H]1Oc2c(NS(=O)(=O)c3cccs3)cccc2C(=O)N([C@H](C)CO)C[C@@H]1C	-6	98	11	77*	-3
c1ccc(CC2CCN(c3ncnc4sccc34)CC2)cc1	3	92	.	63*	-11
CCCS(=O)(=O)N1CCC(C(=O)N2CCCC2)CC1	-6	98	-2	-7	.
CC1(c2nnc(-c3ccccc3)o2)CC(c2cccnc2)=NO1 (stereo not given)	-5	99	13	-3	.
CCCCCCSc1cccc(-c2nc3ccccn3c2NCc2ccccc2)c1	-10	94	7	58*!	95*
CCCCC[C@@H]1C=C(C(=O)O)[C@H](c2ccc(C)cc2)N1S(=O)(=O)c1ccc(C)cc1	-6	98	-9	-11	.
Clc1nc(CN2CCCCC2)nc2sc3c(c12)CCCC3	-7	100	12	98*	-12
COCCCNC(=O)c1ccccc1N(Cc1ccccc1)S(=O)(=O)c1ccccc1	8	106	8	69*	-5
O=S(=O)(Nc1cccnc1)c1cccc(C(F)(F)F)c1	-5	90	-1	10	.
CN(C)CCC(Oc1ccccc1OCc1ccccc1)c1ccccc1 (stereo not given)	-5	97	8	56*	-4
CCOc1ccc2[nH]c(C)c(CN3CCN(C)CC3)c(=O)c2c1	-4	95	8	68*	-11
SMILES	CaV13 ICDI inh	ABCB6 inh 2	VLA-4 inh	Granule exo inh	Granule exo CP1
CCOC(=O)C1(CCOc2ccccc2)CCN(Cc2cccc(OC)c2)CC1	-5	99	5	86*	-6
Cc1ccsc1CN(C)CC(=O)Nc1ccc([N+](=O)[O-])cc1Cl	-4	90	6	99*	19
CC(C)c1ccc(CCNC(=O)CCNS(=O)(=O)c2ccc(Br)cc2)cc1	-6	100	16	0	.
CC(=O)O[C@@H]1C=C[C@@H](C#Cc2ccc(C(C)(C)C)cc2)O[C@@H]1COC(=O)NC(C)C	-3	.	.	.	.
NC(=O)c1ncn([C@@H]2O[C@H](C(=O)N3CCCN(Cc4ccccc4F)CC3)[C@@H](O)[C@H]2O)n1	-3	.	.	.	.
Nc1nc2c(ncn2[C@@H]2O[C@H](C(=O)NCCCc3ccccc3)[C@@H](O)[C@H]2O)c(=O)[nH]1	-8	.	.	.	.
COc1ccc(COc2ccc3ccc(=O)oc3c2)cc1	-4	91	-4	86*	-14
O=C1CCCN1CCCN1C(=O)N[C@@H](Cc2ccccc2)C1=O	-5	100	34	5	.
CN(C(=O)c1cc2ccccc2oc1=O)C1(C)CCS(=O)(=O)C1 (stereo not given)	-4	92	30	-1	.
Cc1cc(O)cc(=O)n1-c1cc(Cl)cc(Cl)c1	-3	.	.	.	.
COc1ccccc1C(=O)N1CCN(C(=O)[C@@H](Cc2ccccc2)NC(=O)[C@H]2O[C@@H](n3cnc(C(N)=O)n3)[C@H](O)[C@@H]2O)CC1	-4	.	.	.	.
COc1ccccc1Nc1nc(NCc2ccco2)c2ccccc2n1	-18	97	6	99*	23
Cn1nc(C(C)(C)C)cc1NC(=O)C1(C)CCN1C(=O)c1ccccc1CCc1ccccc1 (stereo not given)	-5	96	.	98*	-4
Cc1ccc(-c2csc(NC(=O)Cc3ccc(F)cc3)n2)o1	-3	106	3	75*	-13
CCC(CC)C(=O)Nc1ccc(Sc2ccc([N+](=O)[O-])cc2)cc1	-7	94	7	56*	0
COc1ccc(NC(=O)c2cc([N+](=O)[O-])ccc2N2CCCCC2)cc1	-2	91	20	68*	-13
CC(C)CN(C(=O)CN1C(=O)NC2(CCc3ccccc32)C1=O)C1CCS(=O)(=O)C1 (stereo not given)	-6	99	-8	-4	.
Cc1cc(C)cc(NC(=O)NCC2CCN(Cc3cc(C)ccc3C)CC2)c1	-4	93	15	46	.
CN(C)/C=C\C(=C/C(=O)C(F)(F)F)Nc1ccccc1Oc1ccccc1	-5	99	13	77*	-2
O=C(Nc1cc(C(F)(F)F)ccc1Cl)C(Sc1ccccn1)c1ccccc1 (stereo not given)	-5	99	5	104*	-14
COc1ccc(NC(=O)CN(c2ccc(OC)c(Cl)c2)S(=O)(=O)c2ccccc2)cc1	-1	99	18	56*	-3
COc1cc(/C=C/C(=O)OCC(=O)c2ccc[nH]2)ccc1O	-11	90	.	12	.
CCOC(=O)c1c(NC(N)=O)sc(C)c1C	-5	95	9	0	.
COc1ccc(OC)c(NC(=O)CNC(=O)c2ccc([N+](=O)[O-])cc2)c1	-15	98	2	0	.
Cc1ccc(Nc2nc(NCc3ccco3)c3ccccc3n2)cc1	16	98	1	69*	67*
